# Measured values as given in the supplement of paper PMC10105736.
# Unmarked numbers belong to inactive results.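 Rule for the calls: active = MAPPIT score above the 99th percentile of random reference set scores in the same batch; inactive = at or below it.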
# B1: CG5902 (protein)
# chain: MSNSHYNNYQQQQPHSSNGDPEYQHQQMVHQPQRFSNGHGMKTVAVPDMCLFCFEVLDCELNNVDGPSVPVFSNDAYPLFVTWKIGRDKRLRGCIGTFSAMELHHGLREYALTSAFKDSRFAPISRDELPRLTVSVSILQNFEEAQGHLDWQLGVHGIRIEFLTERGCKRTATYLPQVATEQGWDQLQTIDSLLRKGGYRAAITPETRKSIKLTRYRSQEIQMHYKEYREYQERRAQFGKVQC
# B2: nAChRbeta1 (protein)
# chain: MESSCKSWLLCSILVLVAFSLVSASEDEERLVRDLFRGYNKLIRPVQNMTQKVGVRFGLAFVQLINVNEKNQVMKSNVWLRLVWYDYQLQWDEADYGGIGVLRLPPDKVWKPDIVLFNNADGNYEVRYKSNVLIYPTGEVLWVPPAIYQSSCTIDVTYFPFDQQTCIMKFGSWTFNGDQVSLALYNNKNFVDLSDYWKSGTWDIIEVPAYLNVYEGDSNHPTETDITFYIIIRRKTLFYTVNLILPTVLISFLCVLVFYLPAEAGEKVTLGISILLSLVVFLLLVSKILPPTSLVLPLIAKYLLFTFIMNTVSILVTVIIINWNFRGPRTHRMPMYIRSIFLHYLPAFLFMKRPRKTRLRWMMEMPGMSMPAHPHPSYGSPAELPKHISAIGGKQSKMEVMELSDLHHPNCKINRKVNSGGELGLGDGCRRESESSDSILLSPEASKATEAVEFIAEHLRNEDLYIQTREDWKYVAMVIDRLQLYIFFIVTTAGTVGILMDAPHIFEYVDQDRIIEIYRGK
# Legend:
# Assay in all cases: MAPPIT interaction score (arbitrary units); higher = stronger binary interaction signal, active = hit call of the paper
# trbd = conditions: MAPPIT configuration: N-N; pair source set: screen_1
# Protocol: (§1)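 MAPPIT in HEK293T cells: Drosophila bait and prey ORFs (from the FlyBi ORF collection) were co-transfected in quadruplicate, with two wells stimulated by erythropoietin. Interaction-dependent JAK-STAT activation was read out with a STAT-responsive firefly luciferase reporter. Positive calls use the 99th percentile of random reference set (RRS) scores within each batch […]. Batches Dvs01 and Dvs02 used the N-N configuration and Dvs04 the N-C configuration. Pairs come from FlyBi screens, CuraGen, DPiM, Finley Y2H, Lit-BM-16, Lit-BS-16 and RRS.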
# CG14767 = conditions: pair source set: RRS
# Protocol: as §1
# CG30472 = conditions: MAPPIT configuration: N-N; pair source set: RRS
# Protocol: as §1
# 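Note: HEK293T cells with Epo stimulation, STAT-responsive firefly luciferase reporter, fold induction versus unstimulated cells divided by the larger fold induction of two negative controls lacking either bait or prey.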
Binder,MAPPIT interaction score (trbd),MAPPIT interaction score (CG14767; MAPPIT configuration: N-C),MAPPIT interaction score (CG14767; MAPPIT configuration: N-N),MAPPIT interaction score (CG30472)
B1,2.52 (active),,,
B2,,0.324,0.0737,-0.0464
